Screens (PubChem)
Compounds with a hit are over-represented: about 7.5% of the library has one in this group of screens.
SMN2 splice up: enhancers of SMN2 splice variant expression. HEK293 SMN2-luciferase splicing reporter, luminescence, 30-36 h. Potency, µM (highest dose often 46.1 µM), for the others: at the highest dose activity change, positive = activation, most hits filed as activators. actives 2.8% (n = 210,000); further: % of control where 0% means no effect; nearly all actives have a fitted effect of over 55% in size
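qHTS luciferase splicing reporter: luminescence rises when SMN2 exon 7 is included in transfected HEK293 cells. Compound exposure lasted 30-36 h at 37C, with 4.5 mM final sodium butyrate as control, followed by a ONE-Glo read.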
ELG1 genotoxic: induces genotoxicity in HEK293T cells with luciferase-tagged ELG1; HEK293T ELG1-luciferase reporter, luminescence, 16 h; Potency, µM (top dose mostly 46 µM), for inactives: top-dose activity change, positive = activation, most hits filed as activators; actives 1.3% (n = 330,000); further: % of control where 0% means no effect; nearly all actives have a fitted effect of over 60% in size
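Reporter readout depends on ELG1 protein level, which increases with genetic stress. After 16 hr compound exposure at 37 °C, luciferase activity was quantified using ONE-Glo.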
NPC1 prom act: NPC1 promoter activation. Huh7 NPC1 promoter luciferase reporter, 24 h. AID 485313. Potency, µM (highest dose often 9.22 µM), for the others: at the highest dose activation, actives largely listed as activators. actives 2.4% (n = 320,000); further: % of control where 0% means no effect; nearly all actives have a fitted effect of over 60% in size
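NPC1 promoter–luciferase Huh7 cells; 24 h compound; luminescence.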
FLuc counter: firefly luciferase modulation, counter-screen for miR-21 project; P08659; purified FLuc, Km substrates, luminescence inhibition; Potency, µM (highest dose often 57.5 µM), for inactives: at the top dose activity change, negative = inhibition, actives largely listed as inhibitors; actives 6.9% (n = 360,000); AID 588342;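 further: plate controls were vehicle for no effect and reference inhibitor for full effect; nearly all actives have a fitted effect of over 55% in size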
Target sequence (P08659 whole entry, looked up): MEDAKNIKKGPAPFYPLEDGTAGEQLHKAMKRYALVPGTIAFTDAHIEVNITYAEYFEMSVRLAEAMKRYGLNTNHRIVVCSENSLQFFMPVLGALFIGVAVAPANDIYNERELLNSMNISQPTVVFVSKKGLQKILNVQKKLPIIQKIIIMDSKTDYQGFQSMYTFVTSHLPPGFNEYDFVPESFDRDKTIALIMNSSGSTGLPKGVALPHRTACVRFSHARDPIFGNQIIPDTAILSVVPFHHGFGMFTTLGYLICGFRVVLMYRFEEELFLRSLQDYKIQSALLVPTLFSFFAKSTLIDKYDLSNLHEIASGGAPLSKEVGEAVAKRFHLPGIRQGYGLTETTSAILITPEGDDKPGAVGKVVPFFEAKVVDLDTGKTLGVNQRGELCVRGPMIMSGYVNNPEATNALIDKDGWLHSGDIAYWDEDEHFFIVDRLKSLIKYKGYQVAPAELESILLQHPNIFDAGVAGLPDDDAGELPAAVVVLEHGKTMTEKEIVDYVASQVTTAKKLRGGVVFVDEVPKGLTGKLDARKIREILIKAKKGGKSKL
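Purified P. pyralis luciferase, 10 nM final, with Km-level 10 uM D-luciferin and 10 uM ATP in 50 mM Tris acetate pH 7.5, 10 mM Mg acetate, 0.01% Tween-20, 0.05% BSA; 6-point qHTS titration about 60 µM downward; luminescence read.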
Rab9 prom act: activates the Rab9 promoter. Potency, µM (highest dose often 9.22 µM), inactives show at the top dose activation, negative = inhibition, most hits filed as activators. Huh7 Rab9 promoter-luciferase reporter, luminescence, 24 h. actives 2.8% (n = 320,000); further: % of control where 0% means no effect; nearly all actives have a fitted effect of over 60% in size
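Luminescence from Amplite-detected luciferase (10 minutes, ambient) reports Rab9 promoter activation. Before that, stable Rab9-luciferase Huh7 cells (1500/well, reduced-serum OP-MEM I plus 10% FBS) were exposed to compound for 24 hours at 37C.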
The depositor's hits bear a star; ? = inconclusive; . = no result shown; [ ] = another dose, or the depositor's remark. The call rests on the fitted dose curve; in most records, active means well fitted curve in the direction sought with a large enough effect; inconclusive means small, poorly fitted or top-dose-only effect, or another doubt; inactive means no such curve, though single readings can be large; an effect the other way counts as inactive or inconclusive. Potency means the concentration at half of the fitted maximal effect.

SMILES	SMN2 splice up	ELG1 genotoxic	NPC1 prom act	FLuc counter	Rab9 prom act
c1ccc(-c2ccc(-c3nc(-c4cccnc4)no3)cc2)cc1	12.6µM*	2.31µM*	1.26µM*	1.35µM*	?
C/C(=N\NC(=O)c1ccncc1)c1cccs1	.	?	18.5%	-18.4%	6.5%
Cc1ccc(S(=O)(=O)N2CCCC2C(=O)OCC(=O)Nc2ccc3c(c2)OCO3)cc1 (stereo not given)	-5.6%	-2.6%	-0.2%	-0.2%	6.2%
Cc1ccc(-c2oc3ccccc3c(=O)c2O)cc1	5.5%	23.1µM*	25.2%	?	26.7%
COc1ccc(Cl)cc1NC(=O)c1cnc2sccn2c1=O	-7.0%	?	14.9%	5.7%	20.6%
Cc1ccc2cc(C3CC(c4ccco4)=NN3S(=O)(=O)c3ccccc3)c(Cl)nc2c1 (stereo not given)	31.6µM*	-2.4%	-3.0%	2.9%	-3.9%
COC(=O)c1ccc(CSc2nc3ccccc3s2)o1	?	16.4µM*	?	16.9µM*	?
Cc1cccnc1CCNC(=O)c1ccc(OC2CCN(Cc3ccccn3)CC2)cc1	.	17.6%	29.5%	?	27.7%
Cc1ccc(CN2C(=O)N/C(=C\c3ccc(-c4ccc(C(=O)O)cc4C)o3)C2=O)cc1	.	-1.8%	-1.1%	0.9%	-6.0%
CS(=O)(=O)c1ccc2nc(NC(=O)c3ccccc3Br)sc2c1	.	?	2.82µM*	9.53µM*	?
CN(C)S(=O)(=O)c1ccc(N2CCCC2)c(C(=O)Nc2ccccc2OC(F)F)c1	3.0%	-9.3%	-9.6%	-1.8%	1.2%
O=C(O)c1cccc(NC(=O)c2ccc3c(c2)C(=O)N(C2CCCCC2)C3=O)c1	.	?	1.58µM*	0.19µM*	1µM*
Cc1c(C)c2ccc(OCC(=O)Nc3nccs3)cc2oc1=O	.	1.03µM*	0.282µM*	0.953µM*	0.501µM*
O=C(COc1ccc(Cl)cc1Br)Nc1ccncc1	.	?	?	9.53µM*	2.3%
CCc1cc2c(=O)c(-c3nc(C)cs3)coc2cc1OC(C)C(=O)NCCO (stereo not given)	-5.6%	-6.4%	0.4%	10.7µM*	1.3%
O=C(O)c1ccc(CN2C(=O)c3ccc(C(=O)O)cc3C2=O)cc1	.	1.4%	1.1%	0.9%	-1.9%
CC1=CC2=NC(=O)CC(C)(C(=O)N(CC(=O)NC3CCCC3)c3cc(C)cc(C)c3)N2C=C1 (stereo not given)	-0.6%	0.8%	-2.8%	0.0%	-0.4%
Cc1cc2sc3nc(=O)n(-c4ccccc4)c(=O)n3c2cc1C	.	?	?	16.9µM*	3.16µM*
COc1ccc(C(=O)N/N=C/c2c(CO)cnc(C)c2O)cc1	-72.7%	-10.2%	1.3%	21.3µM*	0.1%
COc1ccc(/C=C2/SC(=S)N(CCCC(=O)N3CCN(C)CC3)C2=O)cc1	.	1.4%	-4.8%	21.3µM*	-7.3%
O=[N+]([O-])c1c(C(Cl)Cl)nn(-c2ccccc2)c1N1CCOCC1	.	-0.3%	-3.7%	5.4%	-7.4%
COc1ccc(-c2ccc(CCC(=O)O)o2)cc1	.	11.9%	17.7%	5.36µM*	17.8%
CC(C)(C)C(=O)Nc1cccc(-c2nc3ccccc3[nH]2)c1	28.6%	0.4%	10.7%	15.1µM*	5.4%
O=C(Nc1scc(-c2ccccc2)c1C(=O)O)c1ccccc1F	.	6.4%	21.2%	26.9µM*	20.3%
COc1ccc(Cn2c(SCc3ccc(C(=O)NCCc4ccccc4)cc3)nc3cccnc32)cc1	-8.2%	.	.	-16.4%	.
SMILES	SMN2 splice up	ELG1 genotoxic	NPC1 prom act	FLuc counter	Rab9 prom act
Cc1ccc(C(=O)CCC(=O)N2CCC(C(N)=O)CC2)cc1	11.4%	2.0%	-2.8%	6.3%	1.1%
CCOc1ccc(NC(=O)Cc2ccccc2)c([N+](=O)[O-])c1	0.7%	6.6%	1.6%	-17.7%	10.2%
Cc1cnc(NC(=O)/C=C/c2ccc(Br)o2)s1	.	?	?	-8.5%	?
O=C(Nc1ccc(Cl)cc1)Nc1ccc(S(=O)(=O)Nc2ncccn2)cc1	.	0.5%	-5.2%	?	-3.8%
CCOc1ccc(C(=O)NC(=S)Nc2ccccn2)cc1[N+](=O)[O-]	-68.4%	0.4%	-1.8%	-6.3%	?
C=CCn1c(C)c(C(=O)OCC)c2cc(O)c3ccccc3c21	.	-1.0%	3.9%	1.0%	-1.7%
COc1ccc2c(=O)c(-c3ccc(OC)c(OC)c3)coc2c1	.	?	?	7.57µM*	?
CC(=O)c1ccc(S(=O)(=O)Nc2ccc(-c3ccc(N4CCCCCC4)nn3)cc2)cc1	.	.	.	10.7µM*	.
CS(=O)(=O)c1ccc(-c2cccc(NC(=O)c3ccc(Br)o3)c2)nn1	.	-1.5%	2.0%	4.2%	1.5%
COc1ccc2c(c1OC)C(=O)N(c1cccc(/C=C/C(=O)O)c1)C2	.	?	28.5%	3.01µM*	23.9%
CC(=O)c1cccc(NC(=S)NC(=O)c2cncc(Br)c2)c1	.	10.2%	2.51µM*	?	?
COc1ccc(N=Nc2nc3cc(Br)c(Br)cc3n2C)c(OC)c1	17.5%	-18.8%	0.2%	5.36µM*	-0.2%
Cc1cc(/C=C2/NC(=O)N(c3ccccc3)C2=O)c(C)n1-c1cccnc1	7.94µM*	?	2.24µM*	3.38µM*	1.58µM*
CC(=O)NC(CC(=O)Nc1ccc(S(=O)(=O)N2CCCC2)cc1)c1ccccc1 (stereo not given)	-8.6%	-2.0%	-1.1%	-1.5%	15.5%
c1nc(N2CCCCCC2)c2[nH]cnc2n1	-24.0%	-30.8%	8.4%	-0.7%	-1.6%
CCC(c1nnnn1CCc1ccccc1)N(Cc1ccco1)Cc1cc2c(C)ccc(C)c2[nH]c1=O (stereo not given)	-16.6%	-28.5%	-0.1%	1.0%	0.0%
Cc1ccc(S(=O)(=O)Nc2ccncc2)c(C)c1N(C)S(=O)(=O)c1ccc(Cl)cc1	.	-0.1%	-1.7%	8.7%	-7.3%
CC(Sc1nnc(-c2ccco2)o1)C(=O)Nc1ccc(OC(F)F)cc1 (stereo not given)	.	6.5%	.	.	.
Cc1nc(NC(=O)Nc2ccc(Cl)cc2)sc1C	?	9.7%	11.6%	?	3.16µM*
CCOC(=O)Nc1ccc(NS(=O)(=O)c2ccc(C)cc2)cc1	?	-0.2%	-1.7%	-0.1%	-9.9%
COc1ccc(C(=O)Nc2ccc(Cl)cn2)cc1Cl	?	?	2.51µM*	10.7µM*	3.55µM*
c1coc(-c2nc3ccccn3c2Nc2ccc3c(c2)OCCO3)c1	2.2%	.	.	?	.
CCCCOC(=O)c1ccc(N=Nc2c(C)c(C#N)c(O)[nH]c2=O)cc1	.	8.9%	3.7%	?	20.5%
O=c1c2ccccc2cnn1-c1ccc(Cl)nn1	-6.2%	11.2%	10.9%	-18.9%	16.3%
COc1cccc(C(=O)Nc2ccc(C(=O)c3ccccc3)cc2)c1	.	8.4%	6.6%	?	-2.6%
SMILES	SMN2 splice up	ELG1 genotoxic	NPC1 prom act	FLuc counter	Rab9 prom act
COc1ccc(Cl)cc1-c1n[nH]c(=S)n1Cc1ccccc1	.	-2.6%	-1.8%	1.2%	0.0%
COc1ccccc1NC(=O)c1sc2nc(-c3ccco3)ccc2c1N	18.7%	14.3%	11.2%	-19.4%	15.2%
N/C(=N\OC(=O)c1ccco1)c1ccc(Cl)cc1	.	7.3µM*	?	23.9µM*	?
COc1ccc(OC)c(-c2csc(NC(=O)Cc3ccccc3F)n2)c1	.	-31.2%	14.4%	10.7µM*	4.1%
COc1ccc(N2Cc3ccc(OC)c(OC)c3C2=O)cc1	.	10.3µM*	2µM*	4.78µM*	?
OCCCN=C1CCCCC1	-6.6%[9.22 µM]	.	.	.	.
